Sampled rows, rich in hits. Any-hit rate of the full collection: about 6.3%.
ATXN2 expr inh: inhibitors of ATXN2 expression; HEK-293 ATXN2-luciferase reporter, luminescence, 24 h; Potency, µM (titrated, usually from 57 µM), actives largely listed as inhibitors; hit rate 0.72% among 360,000; AID 1745845; note: nearly all actives have a fitted effect of over 55% in size
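ATXN2-luciferase reporter cells (luciferase flanked by upstream and downstream ATXN2 gene portions) were treated 24 h at 37 °C with compounds at up to 57 uM. SteadyGlo luminescence gave expression; GF-AFC fluorescence gave viability.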
RORg inh: blocks mouse ROR gamma transcriptional activity. P51450. Drosophila S2 Gal4-RORgamma UAS-luciferase reporter, 20 h. Potency, µM (highest dose often 53.6 µM), actives largely listed as inhibitors. hit rate 5.4% among 310,000. AID 2551; note: nearly all actives have a fitted effect of over 60% in size
Target sequence (P51450 whole entry, looked up, the tested form may be a part): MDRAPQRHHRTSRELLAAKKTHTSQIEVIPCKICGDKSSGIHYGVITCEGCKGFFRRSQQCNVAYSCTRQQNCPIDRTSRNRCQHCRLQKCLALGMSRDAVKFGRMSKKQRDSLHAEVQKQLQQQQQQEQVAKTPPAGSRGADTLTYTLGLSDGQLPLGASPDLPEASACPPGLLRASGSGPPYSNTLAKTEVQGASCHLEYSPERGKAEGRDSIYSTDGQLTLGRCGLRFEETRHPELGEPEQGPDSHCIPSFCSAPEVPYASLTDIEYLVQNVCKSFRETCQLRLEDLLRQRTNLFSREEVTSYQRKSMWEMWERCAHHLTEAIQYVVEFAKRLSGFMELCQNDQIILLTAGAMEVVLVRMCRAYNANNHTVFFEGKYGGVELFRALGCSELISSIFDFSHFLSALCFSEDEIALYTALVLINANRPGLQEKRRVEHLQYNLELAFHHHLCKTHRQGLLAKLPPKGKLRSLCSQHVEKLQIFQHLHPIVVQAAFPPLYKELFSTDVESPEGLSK
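A Gal4/UAS one-hybrid system in insect cells: metallothionein-promoter Gal4–ROR gamma fusion plus Photinus luciferase reporter. Copper sulfate 700 uM final, 20 hr ambient incubation, luminescent detection after 10 min with reagent.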
HepG2 tox: counter-screen for TGF-b inhibitors: cytotoxicity in HepG2 cells | HepG2 CAGA-GFP viability, ATP luminescence, 18 h | Potency, µM (series often up to 46.1 µM), most hits filed as cytotoxic | hit rate 0.76% among 410,000 | AID 588856
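HepG2 CAGA-GFP cells (1000/well, DMEM with 1% FBS) received compound, then TGF-beta at 500 pg/mL final, and were incubated 18 hours at 37 degrees C. Viability was read by CellTiter-Glo luminescence. Media-only wells were set as complete cell-killing and DMSO as no toxicity.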
TGFb inhibitor: inhibitors of TGF-b signaling; HepG2 CAGA-GFP TGF-b/SMAD3 reporter, GFP fluorescence, 18 h; TGF-beta stimulated, 500 pg/mL final; Potency, µM (series often up to 46.1 µM), hits mostly inhibitors; hit rate 1.2% among 410,000; AID 588855; note: nearly all actives have a fitted effect of over 65% in size
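HEPG2 CAGA-GFP, 1000 cells/well; 2 h settle, 37 C; cpd via pin tool; TGF-b 500 pg/mL final; 18 h, 37 C; GFP imaging ex488/em500-530; %Activity normalised to -TGF-b and +DMSO controls; CRC fit, curve class.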
S2 tox: cell viability loss in ATXN counter-screen; S2 cells (HEK-293 line with an ATXN2-luciferase reporter) viability, CellTiter-Fluor protease fluorescence, 24 h; Potency, µM (series often up to 56.7 µM), hits mostly cytotoxic; hit rate 0.49% among 400,000; note: nearly all actives have a fitted effect of over 40% in size
VP16 counter: inhibits Gal4-VP16 luciferase reporter, ROR gamma counter-screen. Drosophila S2 Gal4-VP16 UAS-luciferase, luminescence, 20 h. AID 2546. Potency, µM (top dose mostly 53.6 µM), usual class: inhibitors. hit rate 3.5% among 310,000;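 note: Gal4-VP16 expression switched on by copper sulfate through the metallothionein promoter; nearly all actives have a fitted effect of over 50% in size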
Each line names hits and unclear results; the compound was inactive in the other large screens. Calls come from the whole dose curve; as a rule, active = well fitted curve in the direction sought with a large enough effect; inconclusive = small, poorly fitted or top-dose-only effect, or another doubt; inactive = no such curve, though single readings can be large; an effect the other way counts as inactive or inconclusive.

C[C@H](N)C(=O)N[C@@H](C)C(=O)NC1[C@H]2CN(c3nc4c(cc3F)c(=O)c(C(=O)O)cn4-c3ccc(F)cc3F)C[C@@H]12 (stereo partly drawn)	none (no result: RORg inh, HepG2 tox, TGFb inhibitor, VP16 counter)
Cc1c(C(=O)N/N=C/c2cccs2)nnn1-c1nonc1N	RORg inh 11µM, TGFb inhibitor inconclusive, VP16 counter inconclusive
Cc1cc(C)c(C(O)c2ncc(-c3ccccc3F)[nH]2)c(C)c1 (stereo not drawn)	none (no result: RORg inh, VP16 counter)
CCn1c(C(C)NC(C)=O)nc2ccccc21 (stereo not drawn)	none (no result: S2 tox)
CCOc1ccc(NC(=O)COC(=O)c2ccccc2OCC(=O)N(C)C)cc1	none (no result: ATXN2 expr inh, RORg inh, S2 tox, VP16 counter)
CCCCCCN(C(=O)CCl)c1ccccc1	RORg inh inconclusive, TGFb inhibitor 22µM, S2 tox inconclusive, VP16 counter inconclusive (no result: ATXN2 expr inh)
O=C(COc1ccc(Cl)cc1Cl)NNC(=S)Nc1ccc(F)cc1	RORg inh 3.5µM, VP16 counter inconclusive
O=C(N/N=C\c1ccc(CNS(=O)(=O)c2ccc(Cl)cc2)o1)C(=O)Nc1ccc(Oc2ccccc2)cc1	RORg inh 13µM, TGFb inhibitor inconclusive, VP16 counter 13µM
COc1ccccc1Nc1nc(N)nc(CN2CC(C)CC(C)C2)n1 (stereo not drawn)	RORg inh 8.9µM
CC(=O)c1cccc(-c2ccnc3c2CC(C(=O)Nc2ccc(Cl)c(C(F)(F)F)c2)O3)c1 (stereo not drawn)	TGFb inhibitor 13µM, S2 tox inconclusive (no result: RORg inh, VP16 counter)
CCOc1ccccc1CNC(=O)c1cnc2sc(N3CCCC3)nn2c1=O	none (no result: ATXN2 expr inh, RORg inh, S2 tox, VP16 counter)
CC(=N/O)/C(C)=N\NC(=O)c1ccccn1	RORg inh 6.31µM, VP16 counter 5.01µM
CC1=NN(C(=O)c2ccc(Cn3cc(Br)c([N+](=O)[O-])n3)o2)C(O)(C(F)(F)F)C1 (stereo not drawn)	RORg inh 4.47µM, TGFb inhibitor inconclusive, VP16 counter 11.2µM
C=CCNC(=S)N/N=C/c1ccc(N(CC)Cc2ccccc2)cc1	RORg inh 0.5µM, VP16 counter 0.71µM
Cc1cc(NCCCn2ccnc2)n2nc(C)c(-c3ccc(Cl)cc3)c2n1	ATXN2 expr inh inconclusive, S2 tox 16µM
CC1=C/C(=N\NC(=S)NCc2ccccc2)CC1	RORg inh 0.56µM, VP16 counter 3.2µM
CCOc1cc(/C=C2/C(=N)N3C=CSC3=NC2=O)ccc1OCCCOc1ccccc1C	ATXN2 expr inh inconclusive, TGFb inhibitor inconclusive, S2 tox inconclusive, VP16 counter inconclusive
CCN(C(=O)Cn1nc(Cc2ccncc2)c2ccccc2c1=O)c1ccc(OC)cc1	none (no result: ATXN2 expr inh, RORg inh, S2 tox, VP16 counter)
CCCc1cc(N2CCN(C(=O)c3ccco3)CC2)n2c(nc3ccccc32)c1C#N	RORg inh 4.5µM
CCOC(=O)N1N=C(C)CC1(O)c1ccc(Cl)cc1 (stereo not drawn)	none
O=C(CN1C(=O)COc2ccc(S(=O)(=O)N3CCCCCC3)cc21)NCc1ccc(Cl)cc1	TGFb inhibitor 10µM (no result: ATXN2 expr inh, RORg inh, S2 tox, VP16 counter)
Cc1ccc(CC(=O)Nc2nnc(-c3ccc(F)cc3)o2)c(C)c1	RORg inh 2.5µM, VP16 counter 3.2µM (no result: ATXN2 expr inh)
c1ccc2nc3c(nc2c1)[nH]c1ccccc13	RORg inh inconclusive
O=C(c1cnn2cccnc12)N1CCOc2ccc(C(O)C(c3ccccc3)c3ccccc3)cc2C1 (stereo not drawn)	none (no result: ATXN2 expr inh, RORg inh, HepG2 tox, TGFb inhibitor, VP16 counter)
O=C(OCc1ccc(Cl)c(Cl)c1)c1ccc[nH]1	none
Cc1cccnc1NC(=S)NC(=O)c1oc2ccccc2c1C	RORg inh 2µM, VP16 counter 6.31µM
N/C(=N\NC(=O)c1ccccc1)c1cc2ccccc2oc1=O	RORg inh inconclusive (no result: ATXN2 expr inh)
CC[N+]1(C)CCC(O)(/C=C/c2ccccc2)C(C(=O)/C=C/c2ccccc2)C1 (stereo not drawn)	ATXN2 expr inh inconclusive, HepG2 tox 11µM, TGFb inhibitor 4µM (no result: RORg inh, S2 tox, VP16 counter)
COc1cccc2cc(C(=O)NCc3ccc(Cl)cc3)c(=N)oc12	RORg inh 0.089µM, VP16 counter inconclusive
COc1cc(=O)n2c(c1C(=O)N(C)Cc1nonc1C)CCN(Cc1cccc3ccccc13)CC2	none (no result: ATXN2 expr inh, RORg inh, HepG2 tox, TGFb inhibitor, VP16 counter)
C=CC(=O)Nc1cccc(N(C)c2ccnc(Nc3ccc(N4CCN(C)CC4)cc3)n2)c1	ATXN2 expr inh inconclusive, TGFb inhibitor 5µM, S2 tox 16µM (no result: RORg inh, VP16 counter)
COc1ccc(S(=O)(=O)N2CCCC(C(=O)Nc3cccc(C(C)=O)c3)C2)cc1 (stereo not drawn)	RORg inh inconclusive, VP16 counter 4.5µM
C=CCOC(=O)c1sc(NC(=O)c2ccc(OC)cc2)nc1C	RORg inh 6.3µM
Cc1ccc2[nH]c(=O)c(CN(CCCO)Cc3nnnn3Cc3ccccc3)cc2c1	none (no result: ATXN2 expr inh, RORg inh, S2 tox, VP16 counter)
Cc1ccc(Sc2c(C)nn(C(=O)COc3ccccc3)c2C)cc1	none (no result: RORg inh, VP16 counter)
C/C(=N\NC(=S)NCc1ccccc1)c1ccccc1F	RORg inh 1.3µM
COc1ccc([C@@H]2C[C@H]3[C@@H](CN2S(=O)(=O)c2ccccc2)C(=O)C[C@@H](c2cccc(Cl)c2)N3S(=O)(=O)c2ccc(C)cc2)cc1	S2 tox inconclusive (no result: RORg inh, VP16 counter)
O=C(CSc1ccc2c(c1)OCCO2)N1CCN(c2ccccc2)CC1	none (no result: RORg inh, VP16 counter)
O=C(C[n+]1ccccc1Cl)c1ccc(O)c(O)c1	none (no result: ATXN2 expr inh, RORg inh, S2 tox, VP16 counter)
COc1c(/C=N/Nc2nc(N3CCCCC3)nc(N3CCCCC3)n2)cccc1[N+](=O)[O-]	RORg inh 0.316µM
Cc1cc(C)nc(SCc2ccc(C(=O)N/N=C/c3cccc(O)c3O)cc2)n1	ATXN2 expr inh inconclusive, RORg inh 1.4µM, S2 tox inconclusive, VP16 counter 1.6µM
CCOC(=O)c1ccc(CN(Cc2ccccc2C)S(=O)(=O)c2ccc(F)c(C(=O)Nc3cccc(OC)c3)c2)cc1	none (no result: ATXN2 expr inh, RORg inh, S2 tox, VP16 counter)
S=c1nc(-c2ccc(Cl)cc2)[nH][nH]1	RORg inh 8.9µM
Cc1ccc(-c2nc(P(=O)(c3ccccc3)c3ccccc3)c(N3CCOCC3)o2)cc1	RORg inh 3.5µM, VP16 counter 16µM
CC(=O)c1ccc(NC(=O)COc2ccccc2-c2nc(C)no2)cc1	none (no result: RORg inh, VP16 counter)
Cc1ccccc1NS(=O)(=O)c1ccc2[nH]cc(C(=O)NCCc3ccccc3)c(=O)c2c1	TGFb inhibitor 20µM (no result: ATXN2 expr inh, RORg inh, S2 tox, VP16 counter)
Cc1cc2c(NC(=O)Nc3ccccc3)cccc2nn1	none
O=C(Cc1ccc(OCC2CCCCC2)cc1)NO	none (no result: ATXN2 expr inh, RORg inh, S2 tox, VP16 counter)
CCc1ccc(NC(=O)C2=CC=CN3CCS(=O)(=O)N=C23)cc1	none (no result: RORg inh, VP16 counter)
COc1ccc(OC)c(CNC(=O)C(C)n2c(C)c3cnn(-c4ccccc4)c(=O)c3c2C)c1 (stereo not drawn)	none (no result: ATXN2 expr inh, RORg inh, TGFb inhibitor, S2 tox, VP16 counter)
Cc1cccc(NC(=S)c2nc3ccccc3s2)c1	RORg inh 1.1µM, VP16 counter 5µM
